Assay results: article PMC7826789 (International Journal of Molecular Sciences, 2021)

## Cn1ccc2ncnc(Oc3ccc(NC(=O)Nc4ccccc4)cc3)c21 [TPKI-69]
CSF1R
  Kinases covered: CSF1R

## O=C(Nc1ccccc1)Nc1cccc(Oc2ccc3nccn3n2)c1 [TPKI-39]
CSF1R
  Kinases covered: CSF1R

## Fc1ccc(-c2nn3ccccc3c2-c2ccncc2)cc1 [GW434756X]
CSNK1A1
  Kinases covered: CSNK1A1

## Nc1nccc(-c2c(-c3ccc(F)cc3)ncn2C2CCN(Cc3ccccc3)CC2)n1 [SB-219980]
CSNK1A1
  Kinases covered: CSNK1A1
CSNK1D
  Kinases covered: CSNK1D
CSNK1E
  Kinases covered: CSNK1E

## Cc1nccc(-c2c(-c3ccc(F)cc3)ncn2CCCN2CCOCC2)n1 [SB-282975]
CSNK1D
  Kinases covered: CSNK1D

## C[C@@H]1CCN(C(=O)CC#N)C[C@@H]1N(C)c1ncnc2[nH]ccc12 [PFE-PKIS 25]
DCLK3
  Kinases covered: DCLK3

## Cc1cc(NC(=O)c2cccc(NC(=O)/C=C/CN(C)C)c2)ccc1Nc1nccc(-c2cccnc2)n1 [JNK-IN-7]
DRAK1
  Kinases covered: DRAK1

## CCC(NN(C)C)=C1C(=O)Nc2ccc(C(C)=O)cc21 [BI00036838]
DYRK1B
  Kinases covered: DYRK1B
DYRK2
  Kinases covered: DYRK2
